Data as given in PubChem BioAssay (NCATS).
Values joined by “and” are separate entries in the source; they are usually repeats but may differ in a detail not shown here. Equal entries are not always repeated. Records with an inconclusive call do not appear. More than one record can exist for a structure, and the calls need not agree. Active and inactive are the calls of the source. Unless noted, calls come from the whole dose curve; as a rule, active = well fitted curve in either direction with a large enough effect (not every such curve was filed as active); inconclusive = small, poorly fitted or top-dose-only effect, or another doubt; inactive = flat fitted curve, though single readings scatter.

Experiments:
[1] = AP1 Signaling Pathway (AID 357);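 note: ME-180 reporter cells stimulated with EGF at its EC50 level; % is set by controls: 0 for no effect and ±100 for the full control effect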
Procedure, shortened: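 Cells are seeded overnight, exposed to compound titrations and an EC50 level of EGF for 5 hours at 37 °C, then loaded with CCF4 dye for 2.5 hours. Beta-lactamase activity under the AP-1 element is read as a blue/green ratio.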

[2] = target: Cytochrome P450 1A2 (Homo sapiens) (UniProt P05177); assay: p450-cyp1a2 (AID 410; calls by dose curve; note: potency is the fitted concentration of half-maximal effect;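 for activity change, negative = inhibition: -100% = full effect of reference inhibitor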)
Sequence of Cytochrome P450 1A2 (Homo sapiens) (P05177 whole entry, looked up): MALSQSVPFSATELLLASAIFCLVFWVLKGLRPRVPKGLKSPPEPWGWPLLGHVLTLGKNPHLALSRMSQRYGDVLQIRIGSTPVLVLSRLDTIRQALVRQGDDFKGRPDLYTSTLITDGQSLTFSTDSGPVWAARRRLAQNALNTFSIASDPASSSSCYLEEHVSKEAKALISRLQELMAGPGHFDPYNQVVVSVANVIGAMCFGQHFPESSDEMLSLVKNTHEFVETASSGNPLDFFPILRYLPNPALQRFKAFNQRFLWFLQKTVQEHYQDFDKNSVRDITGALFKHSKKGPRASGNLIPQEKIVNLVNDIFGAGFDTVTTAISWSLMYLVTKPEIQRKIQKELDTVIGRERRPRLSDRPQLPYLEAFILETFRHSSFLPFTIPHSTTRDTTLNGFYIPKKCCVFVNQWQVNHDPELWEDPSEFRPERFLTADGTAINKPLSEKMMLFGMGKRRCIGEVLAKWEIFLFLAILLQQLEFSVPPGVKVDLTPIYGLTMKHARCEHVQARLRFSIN
Procedure, shortened: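 Luminescent demethylation readout: Luciferin-ME (100uM, equal to Km) turned over by 20nM CYP1A2 for 60 min at room temperature after NADPH regeneration addition, following 10 min compound preincubation. Normalization used 57 uM furafylline as full inhibition.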

[3] = Cell Viability - BJ (AID 421; calls by dose curve;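 note: potency is the fitted concentration of half-maximal effect; cells exposed to compound for 40 hours at 37 °C before readout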); conditions: BJ fibroblast viability, qHTS
Procedure, shortened: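 Cytotoxicity as drop in intracellular ATP (CellTiter-Glo, 20 min RT) after 40 hr compound exposure of BJ fibroblasts at 37 °C. Titrations scaled between DMSO and 100 uM tamoxifen, Hill-fitted for AC50.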

[4] = Cell Viability - Jurkat (AID 426;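 active = dose-dependent loss of cell ATP signal giving a full or clear fitted curve, ranked by lower potency value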; note: potency is the fitted concentration of half-maximal effect); conditions: qHTS
Procedure, shortened: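 Cytotoxicity taken as drop in cellular ATP (CellTiter-Glo luminescence, 20 min room temperature) after 40 hr, 37C treatment of 5000 Jurkat Clone E6-1 cells per well; concentration-response fitted with Hill equation for AC50.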

[5] = Cell Viability - Hek293 (AID 427;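 active = compounds whose dose-response curve shows a full or clear partial loss of cell viability, called from curve shape rather than a numeric limit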;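 note: potency is the fitted concentration of half-maximal effect; cells exposed to compound for 40 hours at 37 °C before reading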); conditions: qHTS
Procedure, shortened: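 Luminescent ATP content (CellTiter-Glo, 20 min at room temperature) was measured after a 40 hr, 37 °C compound exposure of HEK293 cells. AC50 values came from Hill-equation fits of qHTS concentration-response data normalized to DMSO and 100 uM tamoxifen.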

[6] = Cell Viability - HepG2 (AID 433; calls by dose curve;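 note: potency is the fitted concentration of half-maximal effect; potency for ATP loss meaning cytotoxicity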); conditions: qHTS
Procedure, shortened: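 In this qHTS format, a 40 h, 37 °C compound incubation of HepG2 cells in complete medium precedes a 20 min CellTiter-Glo step at room temperature. Tamoxifen and doxorubicin serve as positive controls; Hill-equation fits yield AC50.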

[7] = Cell Viability - MRC5 (AID 434; calls by dose curve;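 note: potency is the fitted concentration of half-maximal effect; potency reflects cytotoxicity seen as loss of intracellular ATP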); conditions: MRC5 lung fibroblast viability, qHTS
Procedure, shortened: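 ATP luminescence read-out (CellTiter-Glo, 20 min RT) after 40 hr, 37 °C compound exposure of 1500 MRC5 cells/well. Data normalized to DMSO (basal) and 100 uM tamoxifen (100% inhibition); AC50 from standard Hill equation.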

[8] = Cell Viability - SK-N-SH (AID 435; calls by dose curve; note: potency is the fitted concentration of half-maximal effect); conditions: SK-N-SH neuroblastoma cell viability qHTS
Procedure, shortened: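 Human neuroblastoma line, 40 h exposure at 37 °C, ATP quantified via luciferase luminescence; DMSO and 100 uM tamoxifen define 0 and 100% inhibition for AC50 fitting.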

[9] = NFAT Signaling Pathway (AID 444); conditions: Jurkat NFAT-bla M1, carbachol, beta-lactamase ratio, 5 h;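 note: carbachol stimulus at about its EC50 of 1 µM final; % is set by controls: 0 for no effect and ±100 for the full control effect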
Procedure, shortened: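 Jurkat cells with NFAT-driven β-lactamase reporter and co-expressed M1 receptor, stimulated with carbachol (final 1 uM, ~EC50), compound titration, 5 h at 37 °C. CCF4 loaded 1 h at RT; 460/530 nm ratio gave %activity and AC50.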

[10] = Stat Signaling Pathway (AID 446);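 note: ME-180 cervical cancer cells given 40 pM IL-6 alongside compound; SIE-controlled beta-lactamase reporter measured as 460/530 nm FRET emission ratio; % is set by controls: 0 for no effect and ±100 for the full control effect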
Procedure, shortened: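 FRET read-out (405 nm excitation, 460/530 nm emission) of a beta-lactamase reporter under a STAT-inducible element in ME-180 cervical carcinoma cells. Cells with compound receive 40 pM IL-6 for 5 h. Values are normalised to AC90 stimulation and AC90 JAK-inhibitor controls.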

[11] = target: Mitogen-activated protein kinase 10 (Mus musculus) (UniProt Q61831); assay: JNK3 AlphaScreen Assay (AID 530);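 note: kinase came from lysate of stimulated human HepG2 cells; signal reports phosphorylation of biotinylated GST-cJun 1-79 at Ser73 with 10 µM ATP; % is set by controls: 0 for no effect and ±100 for the full control effect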
Procedure, shortened: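 Activity was read by AlphaScreen after JNK3-containing HepG2 lysate (cytokine pre-activated) phosphorylated biotinylated GST-cJun with 10 uM ATP at room temperature. Phospho-Ser73 cJun antibody with Protein-A acceptor beads provided detection.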

[12] = Cell Viability - N2a (AID 540; active = well fitted curve in the direction sought with a large enough effect; an effect the other way counts as inactive or inconclusive; note: nearly all actives have a fitted effect of over 45% in size; note: potency is the fitted concentration of half-maximal effect;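 for activity change, negative = cytotoxicity: plate controls were DMSO alone for no effect and tamoxifen control for full effect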); conditions: N2a mouse neuroblastoma cell viability; activity change, negative = cytotoxicity: at 92.2 µM (top of the series)
Procedure, shortened: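 CellTiter-Glo ATP luminescence, read 20 min after reagent at room temperature, reported viability following 40 h compound treatment at 37 °C. N2a mouse neuroblastoma cells seeded 1500/well; Hill equation gave AC50.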

[13] = Cell Viability - NIH 3T3 (AID 541; active = well fitted curve in the direction sought with a large enough effect; an effect the other way counts as inactive or inconclusive;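 note: plate controls were DMSO alone for no effect and tamoxifen positive control for full effect; nearly all actives have a fitted effect of over 25% in size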); conditions: NIH 3T3 cell viability, qHTS; activity change, negative = cytotoxicity: at 92.2 µM (top of the series)
Procedure, shortened: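 Intracellular ATP (CellTiter-Glo luminescence, 20 min at room temperature) measured after 40 hr compound exposure at 37 °C of 1000 NIH 3T3 mouse fibroblasts/well in complete medium; AC50 derived by Hill-equation modelling of qHTS concentration-response curves.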

[14] = Cell Viability - HUV-EC-C (AID 542; active = well fitted curve in the direction sought with a large enough effect; an effect the other way counts as inactive or inconclusive; note: % is set by controls: 0 for no effect and ±100 for the full control effect; nearly all actives have a fitted effect of over 35% in size)
Procedure, shortened: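 CellTiter-Glo luminescence measured ATP loss in HUV-EC-C cells (1000/well) after 40 hr compound exposure at 37 °C, in complete culture medium. Concentration-response data were Hill-fitted to give AC50.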

[15] = Cell Viability - H-4-II-E (AID 543; active = well fitted curve in the direction sought with a large enough effect; an effect the other way counts as inactive or inconclusive; note: nearly all actives have a fitted effect of over 35% in size; note: potency is the fitted concentration of half-maximal effect)
Procedure, shortened: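 CellTiter-Glo luminescence (intracellular ATP) measured after 40 h compound exposure at 37 °C in H-4-II-E rat hepatoma cells seeded at 1500/well. Values are AC50s fitted with the standard Hill equation.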

[16] = Cell Viability - SH-SY5Y (AID 544; active = well fitted curve in the direction sought with a large enough effect; an effect the other way counts as inactive or inconclusive; note: nearly all actives have a fitted effect of over 55% in size; note: potency is the fitted concentration of half-maximal effect;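 for viability change, negative = cytotoxic: 0% = DMSO alone and -100% = 100 µM tamoxifen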); conditions: SH-SY5Y neuroblastoma cell viability; viability change, negative = cytotoxic: at 92.2 µM (top of the series)
Procedure, shortened: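 Cytotoxicity measured via ATP-dependent luciferase luminescence (CellTiter-Glo) following 40 h, 37 °C exposure of 1500 SH-SY5Y cells per well. Concentration-response data were fitted with the standard Hill equation to give AC50.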

[17] = Cell Viability - Renal Proximal Tubule (AID 545; active = well fitted curve in the direction sought with a large enough effect; an effect the other way counts as inactive or inconclusive; note: nearly all actives have a fitted effect of over 40% in size; note: potency is the fitted concentration of half-maximal effect;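 for activity change, negative = cytotoxicity: 0% = DMSO only and -100% = 100 µM tamoxifen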)
Procedure, shortened: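 In this qHTS format, normal rat kidney-derived proximal tubule cells in complete culture medium receive compound titrations, then sit 40 hours at 37 °C before luciferase-based ATP quantitation; potency is reported as AC50 from concentration-response curves.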

[18] = target: Glucocorticoid receptor (Homo sapiens) (UniProt P04150); assay: GR-GFP Redistribution (AID 450;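 active = compounds whose dose series gives a full or clear partial fitted curve of increased nuclear translocation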; note: potency is the fitted concentration of half-maximal effect); conditions: U2OS GR-GFP nuclear translocation, laser cytometry, 2 h
Sequence of Glucocorticoid receptor (Homo sapiens) (P04150 whole entry, looked up, the tested form may be a part): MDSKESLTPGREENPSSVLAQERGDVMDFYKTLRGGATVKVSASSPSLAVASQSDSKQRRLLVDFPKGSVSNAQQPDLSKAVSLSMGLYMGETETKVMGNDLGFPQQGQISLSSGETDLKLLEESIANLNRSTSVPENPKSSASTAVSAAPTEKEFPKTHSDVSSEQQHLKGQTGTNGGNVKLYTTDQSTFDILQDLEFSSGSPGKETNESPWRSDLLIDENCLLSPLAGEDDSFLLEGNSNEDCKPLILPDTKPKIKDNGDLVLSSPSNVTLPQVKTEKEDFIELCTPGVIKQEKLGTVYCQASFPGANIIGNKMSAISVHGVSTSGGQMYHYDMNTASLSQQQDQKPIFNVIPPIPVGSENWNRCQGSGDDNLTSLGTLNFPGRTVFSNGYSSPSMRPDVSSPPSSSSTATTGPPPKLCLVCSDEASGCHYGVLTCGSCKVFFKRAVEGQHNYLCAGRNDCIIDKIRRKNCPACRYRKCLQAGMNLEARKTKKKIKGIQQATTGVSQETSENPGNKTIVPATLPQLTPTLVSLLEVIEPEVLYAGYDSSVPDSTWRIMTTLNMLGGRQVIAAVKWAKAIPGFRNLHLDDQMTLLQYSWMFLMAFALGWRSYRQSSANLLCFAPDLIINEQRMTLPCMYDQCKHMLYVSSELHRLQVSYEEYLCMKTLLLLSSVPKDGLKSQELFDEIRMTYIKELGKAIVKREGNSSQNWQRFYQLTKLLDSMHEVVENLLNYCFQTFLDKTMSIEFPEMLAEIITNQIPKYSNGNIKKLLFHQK

[19] = target: Glucocorticoid receptor (Homo sapiens) (UniProt P04150); assay: GR-EFC Redistribution (AID 451; calls by dose curve; note: potency is the fitted concentration of half-maximal effect); conditions: CHO-K1 GR-EFC translocation, beta-gal luminescence, 2 h
Procedure, shortened: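 CHO-K1 cells expressing nuclear EA and GR-ED fragments of b-gal; compounds titrated up to 46 uM final, 2 h at 37 C. GR nuclear translocation read as complemented b-gal luminescence after 1 h RT detection.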

Cn1c(=O)c2[nH]cnc2n(C)c1=O
outcome [1]: inactive | Potency [2]: inactive | Potency [3]: > 92 µM (inactive) | Potency [4]: > 92 µM (inactive) | Potency [5]: > 92 µM (inactive) | Potency [6]: > 92 µM (inactive) | Potency [7]: > 92 µM (inactive) | Potency [8]: > 92 µM (inactive) | activity change, negative = inhibition ([9]; at 17.2 µM (top of the series)): -8.18% (inactive) and -8.96% (inactive) and 7.57% (inactive) | activity change, negative = inhibition ([9]; at 38 µM (top of the series)): 8.38% (inactive) | outcome [10]: inactive | outcome [11]: inactive | activity change, negative = cytotoxicity [12]: 8.85% (inactive) | Potency [13]: inactive | outcome [14]: inactive | Potency [15]: inactive | Potency [16]: inactive | Potency [17]: inactive

Cn1ccc2cc3c(cc21)CCN3C(=O)Nc1cccnc1
outcome [1]: inactive | Potency [2]: 25.1 nM (active) and 3.98 nM (active) | activity change, negative = inhibition ([9]; at 38 µM (top of the series)): -1.4% (inactive) | outcome [10]: inactive | Potency [18]: > 46 µM (inactive) | Potency [19]: > 46 µM (inactive) | outcome [11]: inactive

Cc1cc(C(C)(C)C)cc(C)c1CC1=NCCN1
outcome [1]: inactive | Potency [2]: inactive | outcome [10]: inactive | Potency [18]: > 46 µM (inactive) and > 20.6 µM (inactive) | Potency [19]: > 46 µM (inactive) and > 20.6 µM (inactive) | outcome [11]: inactive

CCC1(c2ccccc2)C(=O)NCNC1=O
outcome [1]: inactive | Potency [2]: inactive | Potency [3]: > 92 µM (inactive) | Potency [4]: > 92 µM (inactive) | Potency [5]: > 92 µM (inactive) | Potency [6]: > 92 µM (inactive) | Potency [7]: > 92 µM (inactive) | Potency [8]: > 92 µM (inactive) | activity change, negative = inhibition ([9]; at 17.2 µM (top of the series)): -2.38% (inactive) and -28.2% (inactive) | activity change, negative = inhibition ([9]; at 38 µM (top of the series)): 0.117% (inactive) | outcome [10]: inactive | Potency [18]: > 46 µM (inactive) and > 20.6 µM (inactive) | Potency [19]: > 46 µM (inactive) and > 20.6 µM (inactive) | outcome [11]: inactive | activity change, negative = cytotoxicity [12]: -14.7% (inactive) | Potency [13]: inactive | outcome [14]: inactive | Potency [15]: inactive | Potency [16]: inactive | Potency [17]: inactive

COc1cc2c(c(OC)c1OC)-c1ccc(OC)c(=O)cc1[C@@H](NC(C)=O)CC2
Potency [3]: > 92 µM (inactive) | Potency [4]: 2.81 nM (active) and 1.63 nM (active) | Potency [5]: > 92 µM (inactive) | Potency [6]: > 92 µM (inactive) | Potency [7]: > 92 µM (inactive) | Potency [8]: 9.09 nM (active) and 5.26 nM (active) | outcome [11]: inactive | Potency [12]: 0.01 µM (active) | Potency [13]: inactive | outcome [14]: inactive | Potency [15]: 0.126 µM (active) | Potency [16]: 5.01 nM (active) and 3.98 nM (active) | Potency [17]: 25.1 nM (active) and 20 nM (active)

Clc1ccccc1C(c1ccccc1)(c1ccccc1)n1ccnc1
outcome [10]: inactive | Potency [18]: > 46 µM (inactive) and > 20.6 µM (inactive) | Potency [19]: > 46 µM (inactive) and > 20.6 µM (inactive) | outcome [11]: inactive

O=C(CCCN1CCC(O)(c2ccc(Cl)cc2)CC1)c1ccc(F)cc1
outcome [1]: inactive | activity change, negative = inhibition ([9]; at 38 µM (top of the series)): -17.8% (inactive) | outcome [10]: inactive | outcome [11]: inactive

CCc1cccc2c3c([nH]c12)C(CC)(CC(=O)O)OCC3 (centres undefined)
outcome [1]: inactive | activity change, negative = inhibition ([9]; at 17.2 µM (top of the series)): 12.2% (inactive) | outcome [10]: inactive

CCCNCC(O)COc1ccccc1C(=O)CCc1ccccc1 (centres undefined)
outcome [1]: inactive | outcome [10]: inactive

Cc1cnc(C(=O)NCCc2ccc(S(=O)(=O)NC(=O)NC3CCCCC3)cc2)cn1
outcome [1]: inactive | activity change, negative = inhibition ([9]; at 17.2 µM (top of the series)): -11% (inactive) and -0.964% (inactive) | activity change, negative = inhibition ([9]; at 38 µM (top of the series)): -4.17% (inactive) | outcome [10]: inactive | outcome [11]: inactive

CN(C)CCCN1c2ccccc2CCc2ccc(Cl)cc21
Potency [2]: 20 µM (active) and 5.01 µM (active) and 15.8 µM (active) | activity change, negative = inhibition ([9]; at 17.2 µM (top of the series)): -83% (active) | outcome [10]: inactive | Potency [18]: > 46 µM (inactive) and > 20.6 µM (inactive) | Potency [19]: > 46 µM (inactive) and > 20.6 µM (inactive) | outcome [11]: inactive

Cc1ccc(-c2cc(C(F)(F)F)nn2-c2ccc(S(N)(=O)=O)cc2)cc1
Potency [3]: > 92 µM (inactive) | Potency [4]: > 92 µM (inactive) | Potency [5]: > 92 µM (inactive) | Potency [6]: > 92 µM (inactive) | Potency [7]: > 92 µM (inactive) | Potency [8]: > 92 µM (inactive) | outcome [11]: inactive | activity change, negative = cytotoxicity [12]: -43.6% (inactive) | activity change, negative = cytotoxicity [13]: -132% (active) | outcome [14]: inactive

CC(C)NCC(O)COc1ccc(CCOCC2CC2)cc1 (centres undefined)
outcome [1]: inactive | outcome [10]: inactive | Potency [18]: > 20.6 µM (inactive)

CN(Cc1cnc2nc(N)nc(N)c2n1)c1ccc(C(=O)N[C@@H](CCC(=O)O)C(=O)O)cc1
Potency [2]: inactive | outcome [11]: inactive

CCOC(=O)C(C)(C)Oc1ccc(Cl)cc1
outcome [1]: inactive | activity change, negative = inhibition ([9]; at 38 µM (top of the series)): -4.66% (inactive) | outcome [10]: inactive | Potency [18]: > 46 µM (inactive) | Potency [19]: > 46 µM (inactive) | outcome [11]: inactive

O=C(C1CCCCC1)N1CC(=O)N2CCc3ccccc3C2C1 (centres undefined)
outcome [1]: inactive | activity change, negative = inhibition ([9]; at 17.2 µM (top of the series)): -4.85% (inactive) and -1.54% (inactive) | outcome [10]: inactive | Potency [18]: > 20.6 µM (inactive)

CN1CCN(C2=Nc3cc(Cl)ccc3Nc3ccccc32)CC1
outcome [1]: inactive | activity change, negative = inhibition ([9]; at 38 µM (top of the series)): -49.7% (active) | outcome [10]: inactive | Potency [18]: > 46 µM (inactive) and > 20.6 µM (inactive) and 2.68 µM (active) | Potency [19]: > 46 µM (inactive) and > 20.6 µM (inactive) | outcome [11]: inactive

Cc1ccc(C(=O)Nc2ccc(S(=O)(=O)O)c3cc(S(=O)(=O)O)cc(S(=O)(=O)O)c23)cc1NC(=O)c1cccc(NC(=O)Nc2cccc(C(=O)Nc3cc(C(=O)Nc4ccc(S(=O)(=O)O)c5cc(S(=O)(=O)O)cc(S(=O)(=O)O)c45)ccc3C)c2)c1
outcome [1]: inactive | activity change, negative = inhibition ([9]; at 38 µM (top of the series)): -19.8% (inactive) | Potency [18]: > 46 µM (inactive) | Potency [19]: > 46 µM (inactive) | outcome [11]: inactive
